Results on 40 molecules are retold here after ChEMBL document CHEMBL3433997, “St. Jude Leishmania screening dataset” (2016).

Values joined by “and” are separate entries in the source; they are usually repeats but may differ in a detail not shown here. Equal values may be shown once.

One may read the inhibition as the drop in the measured response relative to a control, in per cent.

The target in this assay is Glucose transporter (Leishmania mexicana) (UniProt O61059). The assay can be described thus: ST_JUDE_LEISH: Cytotoxicity at 2uM final concentration against transgenic Leishmania Mexicana promastigotes LmGT2 that are glucose transport deficient and complemented with the L. Mexicana glucose transporter 2. Activity is measured by DNA content using SYBR green in vitro. The format is functional.
As for `N#Cc1ccc2c(c1)CCN(CCCn1c(-c3ccc4ccccc4c3)nc3ccncc31)CC2`, the inhibition was 10.4%.

`CCN(CCCN1CCCCC1)c1cc(C)nc(Nc2ccc(OC)cc2)n1`: the inhibition is -1.02%.

On to `O=C(c1ccc(-c2ccccn2)s1)N1CCc2cc3nccc(N4CCN5CCC[C@H]5C4)c3cc21`, for which the inhibition was found to be 8.66%.

As to `COc1cc2nc(C)nc(Nc3ccc(Cc4ccccc4)cc3)c2cc1OC`, the inhibition came out at 3.99%.

`OC1=C2C(=Nc3ccccc3SC2c2ccccc2)c2ccccc21` (stereo not given): the inhibition was found to be 1.01%.

`O=C(NCCCCN1CCCC2c3ccc(O)cc3CCC21)c1ccc(-c2ccccc2)cc1` (stereo not given): the inhibition was 0.13% and -0.76%.

In the case of `NC(=O)Nc1ccc2c(Nc3ccc(OCc4ccccc4)cc3)ncnc2c1`, the inhibition was -2.05%.

As for `OCC1CCCCN1Cc1cccc(-c2cccc(-c3nc4ccccc4[nH]3)c2)c1` (stereo not given), the inhibition amounted to 4.46%.

With `COc1cccc(O)c1CN1CCC2(CCCN(Cc3ccc(F)cc3)C2)C1` (stereo not given), the inhibition is -0.21%.

As to `CC1CCCN(c2ccc(NC(=O)c3cccs3)cc2[N+](=O)[O-])C1` (stereo not given), the inhibition was -1.43%.

Take `CCc1ccccc1N1CCN(CCCCNC(=O)c2ccc(NC(=O)c3ccc(Cl)cc3)cc2)CC1`: the inhibition worked out at 0.44%.

As for `OC(Cn1ccnc1)(c1ccc(Cl)cc1Cl)C1CCCCC1` (stereo not given), the inhibition was -0.69%.

For the molecule `NC1=NC(c2ccccc2)(c2ccccn2)C(=O)N1CCCc1ccccc1` (stereo not given), the inhibition was 1.77%.

On to `O=C(Nc1ccc(Cl)cc1)c1cccc(S(=O)(=O)NC2CCN(CC3CCCCC3)C2)c1` (stereo not given), for which the inhibition was found to be 4.13%.

As to `CN1c2ccc([N+](=O)[O-])cc2C(C)(C)C12C=Cc1cc(Br)cc([N+](=O)[O-])c1O2` (stereo not given), the inhibition is -0.71%.

For `O=S(=O)(Nc1cccc(CCN2CCCCC2CCN2CCCC2)c1)c1ccc(-c2ccccc2)cc1` (stereo not given), the inhibition was -2.73%.

Turning to `CCCCNCc1ccc(-c2nc(CN(C(=O)Nc3cc([N+](=O)[O-])ccc3F)C3Cc4ccccc4C3)cs2)cc1`, the inhibition turned out to be 4.78%.

In the case of `COc1ccc(CNC2CCN(C)CC2)cc1-c1ccc(OC)c(S(=O)(=O)NCc2ccccc2)c1`, the inhibition is 0.01%.

In the case of `Oc1ccc(CCNCCCCCCNCCc2ccc(Cl)c3ccccc23)cc1O`, the inhibition is -2.9%.

With `O=C(N[C@H]1CCN(Cc2ccc(OCCN3CCNCC3)c(Br)c2)C1)c1ccc(Cl)c(Cl)c1`, the inhibition was found to be 1.51%.

Turning to `CC(C)C(NC(=O)Cc1cccc2ccccc12)C(=O)Nc1cccc(C#N)c1` (stereo not given), the inhibition stood at 2.76%.

As to `COc1ccccc1N1CCN(CCCCNC(=O)c2ccc(NC(=O)c3ccc(C(F)(F)F)cc3)cc2)CC1`, the inhibition was -0.69%.

For the molecule `CC(C)CNCc1cccc(-c2cccc(CNCCCN3CCN(C)CC3)c2)c1`, the inhibition turned out to be 4.44%.

In the case of `O=C(c1ccc(-c2ccc(-c3nc4cc(F)ccc4[nH]3)cc2)cc1)N1CCCCC1CN1CCC(O)C1` (stereo not given), the inhibition was 1.78%.

As to `Cc1ccc2[nH]c(C)cc(=NN=Cc3ccccc3Cl)c2c1`, the inhibition was 0.08%.

Take `CN1CCC(NCc2ccc(-c3cccc(S(=O)(=O)NCC4CCCO4)c3)cc2)CC1` (stereo not given): the inhibition was determined as 6.61%.

Take `Cc1cc(=NN=CC=Cc2ccccc2)c2ccccc2[nH]1`: the inhibition is 0.81%.

As to `CC(=O)Oc1cc(C(=O)Nc2ccc(Cl)cc2)cc2ccccc12`, the inhibition was 5.8%.

Take `Cc1nccc2c(NC(=O)N[C@@H]3CCN(c4ncc(C(F)(F)F)cc4Br)C3)cccc12`: the inhibition turned out to be 0.74%.

As for `CNc1ccc(CNCc2ccc(-c3ccc(-c4nc5cc(C(F)(F)F)ccc5[nH]4)cc3)cc2)cc1`, the inhibition stood at 9.71%.

For `O=C(c1ccc(Cl)cc1Cl)N1CCCC(C(F)(F)F)C1` (stereo not given), the inhibition worked out at 10.3%.

In the case of `Cc1ccc2c(c1)c(C1CCN(C(=O)c3ccc([N+](=O)[O-])o3)CC1)cn2C`, the inhibition was 4.16%.

Regarding `COc1ccc(NC(=O)c2ccc(NC(=O)c3ccc(Cl)cc3)cc2)cc1N1CCN(C)CC1`, the inhibition is 3.5%.

Consider `O=C(N[C@H]1CCN(Cc2ccc(OCCCN3CCCCC3)cc2)C1)c1ccc2ccccc2c1`, for which the inhibition came out at 2.1%.

`COc1cccc2c(NCc3ccccc3)nc(NCCCN3CCCCC3C)nc12` (stereo not given): the inhibition worked out at 13.1%.

`Cc1cccn2c(=O)c3cc(C(=O)NCCc4ccccc4)c(=N)n(CCCOC(C)C)c3nc12`: the inhibition stood at 2.98%.

In the case of `CCN(CC)CCn1c(=N)n(CC(=O)c2ccc(-c3ccccc3)cc2)c2ccccc21`, the inhibition was found to be 2.35%.

Take `CN(C)CCOc1ccc(N2CCN(CCCCNC(=O)c3ccc(NC(=O)c4ccc(Cl)cc4)cc3)CC2)cc1`: the inhibition was 3.48%.

Regarding `CCn1c(C(C)C)cc2c3c(N)nc(N)nc3ccc21`, the inhibition was 42%.

Turning to `COc1ccc(N2CCc3c(-c4cccc5cnccc45)cc(C)nc32)c(C)c1`, the inhibition is -0.88%.
